What is called Inhibition is the drop in the measured response relative to a control, in per cent.

The structures appear in SMILES notation.

Common to all, as to format: functional
Assay [1] concerns Plasmodium falciparum. The assay is described as follows: GSK_TCMDC: Inhibition of Plasmodium falciparum 3D7 in whole red blood cells, using parasite LDH activity as an index of growth. Test compounds present at 2uM.
Assay [2] has as its system Plasmodium falciparum. As to the kind of experiment: GSK_TCMDC: Inhibition of Plasmodium falciparum Dd2 in whole red blood cells, using parasite LDH activity as an index of growth. Test compounds present at 2uM.
Assay [3] has as its system HepG2. As to the kind of experiment: GSK_TCMDC: Percent inhibition of human HepG2 cell line. Test compounds present at 10uM.

Take `Cc1cnc(CNCc2ccc(S(=O)(=O)Nc3ccc(Oc4cccc(Cl)c4)cc3)cc2)cn1.O=C(O)C(F)(F)F`: the Inhibition came out at 97% in assay [1], 0% in assay [2] and 4% in assay [3].
For `O=C(Nc1ccc(Cl)cc1)Nc1ccc2nonc2c1`, the Inhibition is listed as 94% in assay [1], 77% in assay [2] and 0% in assay [3].
The like results for `CCN(CC)CCCNCc1ccc(-c2ccc(C(F)(F)F)cc2)cc1` were, in that order, 95%, 35% and 53%.
For `COc1ccc(CNC(=O)NC2CCN(c3ccnc(Nc4ccc(F)cc4)n3)C2)cc1` (stereo not drawn), in that order: 91%, 78% and 4%.
The like results for `O=C(Cc1cn(-c2ccccc2)nc1-c1ccc(Cl)cc1)Nc1nccs1` were, in that order, 88%, 8% and 9%.
On to `COc1ccc2c(NN=Cc3cccc(Cl)c3)ccnc2c1`, for which the Inhibition in assay [1] worked out at 100%; in assay [2], 94%; in assay [3] it was 32%.
For `Fc1ccc(-c2cncc(-c3ccc(F)cc3)n2)cc1`, in that order: 99%, 94% and 7%.
For `CCc1ccc(NC(=O)c2ccc(CN3CCCN(Cc4ccc(C)s4)CC3)cc2)cc1.O=C(O)C(F)(F)F`, in that order: 87%, 0% and 48%.
Consider `CC1(CCc2ccccc2)N=C(N)N=C(N)C1c1ccc(Cl)c(Cl)c1.Cl` (stereo not drawn), for which the results for the Inhibition in assay [1], in assay [2] and in assay [3] were 98%, 39% and 19%, respectively.
For `O=C(/C=C/c1ccc(Cl)c(Cl)c1)NC1CCN(CCNC(=O)c2cccc(Cl)c2)CC1.O=C(O)C(F)(F)F`, in that order: 100%, 45% and 22%.
`CCn1cnc2c(N3CCCCS3(=O)=O)cc(C(=O)N[C@@H](Cc3ccccc3)[C@H](O)CNC3CCOCC3)cc21`: the Inhibition is given as 99% in assay [1], 87% in assay [2] and 7% in assay [3].
